The structures appear in SMILES notation. About 6,500 (11%) of roughly 59,000 compounds were called active. Not shown: some 15% with an inconclusive outcome. No stated cut-off is given here; in the data, active means max dye-equivalent concentration above about 10 nM; inconclusive means mostly about 1.1 nM to 9.6 nM; inactive means weaker than that. For the sample, actives were picked, then their nearest neighbours and some compounds at random. Where a structure was tested more than once in an assay, its records may differ in their call.

The source of these data is PubChem BioAssay AID590 (National Center for Advancing Translational Sciences (NCATS), 2007).

The assay is described as follows: qHTS Assay for Spectroscopic Profiling in A350 Spectral Region. As to conditions: Compound autofluorescence, 340/450 nm, Alexa 350 dye-equivalents; hits give high values. The text has this:
NIH Molecular Libraries Screening Centers Network [MLSCN]
NIH Chemical Genomics Center [NCGC]
Occasionally, the artifactual effect may originate from the compounds own spectral or other biophysical properties which generally tend to track its assay concentration. Pre-screening/profiling the library with respect to the compounds spectral properties should help one exclude false positives early on. While the most informative fluorescent profiling data set is obtained by performing a full excitation and emission scan of each well by using a monochromator-based plate reader, such an approach is practical only on a very limited scale as scanning each well requires long time. An alternative approach, applied here, is to perform plate reader scans using selected excitation and emission wavelength pairs to generate a multidimensional relational database that correlates compound concentration and the respective relative fluorescence intensity at a given wavelength set. A standard curve of Alexa 350 (A 350) present on each plate as six-point concentration series, was used to compute a normalized fluorescence response, termed dye-equivalent concentration, for each compound at each concentration.
NCGC Assay Protocol Summary:
100 mM Tris buffer, pH 8.0
The wells in columns 1 through 4 of a Kalypsys polypropylene 1536-well compound plate were filled with standard solutions of fluorophore corresponding to the spectral region of interest. Solutions of A 350 were placed in the following wells: I1, J1: 3 mM, I2, J2: 300 uM, I3, J3: 30 uM, I4, J4: zero (DMSO), K1, L1: 3 uM, K2, L2: […], K3, L3: 300 nM, K4, L4: zero (DMSO).
Six uL of buffer were dispensed to 1536-well Greiner black plates. Compounds and dye standards (23 nL) were transferred via Kalypsys PinTool. The plates were incubated for 15 min at room temperature, and then read on ViewLux (Perkin-Elmer) High-throughput CCD imager using 340 nm and 450 nm excitation and emission filter set.
Keywords: NIH Roadmap, MLSCN, MLI, MLSMR, qHTS, NCGC, A350, A-350, Fluorescent Profiling.
Background: Quantitative high-throughput screening tests each substance at several concentrations.
In the case of `CCOC(=O)c1c(-c2ccccc2)oc2ccc(OC(=O)N(C)C)cc12`, the max dye-equivalent concentration is 53 nM (active).
Same read-out and setting: next, `O=C(O)C(=O)Cc1ccc2c(c1)OCO2`: “inactive”; `c1csc(CN2CCCC3(CCNCC3)C2)n1`: “inactive”.
On the same count and under the same terms, next, `CC[N+]1(C)CCCC(OC(=O)C(O)(c2ccccc2)c2ccccc2)C1` (stereo unspecified): “inactive”; `NC(=O)c1ccc(OC[C@H](O)CN2CC=C(c3ccc(F)cc3)CC2)cc1`: “inactive”.
`C[C@@]12CC[C@H](O)C[C@@H]1CC[C@@H]1[C@@H]2CC[C@@]2(C)[C@@H](C3=CC(=O)OC3)[C@H](O)C[C@]12O`: the max dye-equivalent concentration entry was “inactive”.
`COC(=O)COc1cc(C)cc2oc(=O)c3c(c12)CCCC3`: the max dye-equivalent concentration result is “inactive”.
Take `CSC1=NP(=S)(SC)N(C)c2nc3n(c21)CCC3` (stereo unspecified): the max dye-equivalent concentration was 26 nM (active).
Take `CC(C)CCC1(CCN)C(=O)NC(=O)NC1=O`: the max dye-equivalent concentration result was “inactive”.
For `C[C@@]12CC[C@H]3[C@@H](CC[C@]4(O)C[C@H](O)CC[C@@]34C=O)[C@]1(O)CC[C@@H]2C1=CC(=O)OC1`, the max dye-equivalent concentration entry is “inactive”.
As for `O=C(c1cc(-c2ccncc2)nc2ccccc12)N1CCC2(CC1)OCCO2`, the max dye-equivalent concentration entry is “inactive”.
As for `O=C(c1cc2nc(-c3ccccc3)cc(-c3ccccc3)n2n1)N1CCC2(CC1)OCCO2`, the max dye-equivalent concentration was 48 nM (active).
Still for that read-out and setting: next, `Cc1ccc(Cn2nnnc2CN2CCC(n3nnc4ccccc43)CC2)cc1`: “inactive”; `CC(=O)O[C@H]1CC[C@@]2(C)[C@@H](CC[C@H]3[C@H]2CC(=O)[C@]2(C)[C@@H]3C[C@@H](N3CC3)[C@H]2C(C)=O)C1`: “inactive”; `CCCCCCN=C(CC)c1c(O)n(CCCC)c(=O)[nH]c1=O`: “inactive”.
As for `CC[C@]1(O)C(=O)OCc2c1cc1n(c2=O)Cc2cc3ccccc3nc2-1`, the max dye-equivalent concentration is 2600 nM (active).
Take `N[C@@H](Cc1c[nH]c2ccccc12)c1nnc(SCc2c(F)cccc2Cl)o1`: the max dye-equivalent concentration result is “inactive”.
`CN1[C@@H]2CC[C@H]1CC(OC(=O)c1cc(Cl)cc(Cl)c1)C2` (stereo partly specified): the max dye-equivalent concentration result was “inactive”.
As to `NCCc1c[nH]c2ccc(O)cc12`, the max dye-equivalent concentration result is “inactive”.
Regarding `NC[C@H](O)c1ccc(O)cc1`, the max dye-equivalent concentration result was “inactive”.
For the compound `CC1=CC(=O)C2=C(C)C[C@H](O)[C@@H]3[C@@H](OC(=O)[C@H]3C)[C@H]12`, the max dye-equivalent concentration entry was “inactive”.
With `C[C@]12CC[C@H](O)C[C@@H]1CC[C@H]1[C@H]2CC[C@]2(C)C(=O)CC[C@@H]12`, the max dye-equivalent concentration is 64 nM (active) and the outcome was inactive.
With `C[C@]12CC[C@H](O)CC1=CC[C@@H]1[C@H]2CC[C@]2(C)C(=O)CC[C@H]12`, the max dye-equivalent concentration result was “inactive”.
Take `CCN(CC)CCn1ncc2c(N)ncnc21`: the max dye-equivalent concentration result is “inactive”.
As for `C/C(CCc1c[nH]c2ccccc12)=N\O`, the max dye-equivalent concentration was 16 nM (active).
On the same count and under the same terms, next, `CS(=N)(=O)CC[C@H](N)P(=O)(O)O` (stereo partly specified): “inactive”; `c1csc(CN2CC3(CCNCC3)C2)n1`: “inactive”; `CC(C)(O)/C=C\C(=O)[C@](C)(O)[C@H]1[C@H](O)C[C@]2(C)[C@@H]3CC=C4[C@@H](C=C(O)C(=O)C4(C)C)[C@]3(C)C(=O)C[C@@]12C`: “inactive”.
In the case of `O=C(Nc1cccc(F)c1)N1CC[C@@]2(CCCN(C(=O)Oc3ccccc3)C2)C1`, the max dye-equivalent concentration result was “inactive”.
As to `CC(=O)c1c(O)c(C)c(O)c(Cc2c(O)c3c(c(C(=O)/C=C\c4ccccc4)c2O)OC(C)(C)C=C3)c1O`, the max dye-equivalent concentration result was “inactive”.
In the case of `Cc1cccc(-n2c(C)nc3cc(C(=O)N4CCC5(CC4)OCCO5)ccc32)c1`, the max dye-equivalent concentration entry is “inactive”.
For the compound `c1ccc(CN2CC[C@@]3(CCCNC3)C2)cc1`, the max dye-equivalent concentration was 13 nM (active).
The same measure, in the same setting: in the case of `c1ccc(N2CC[C@@]3(CCCNC3)C2)nc1` it was “inactive”.
On to `NCCc1ccc(S(=O)(=O)F)cc1`, for which the max dye-equivalent concentration result was “inactive”.
`NCC[Se][Se]CCN`: the max dye-equivalent concentration result was “inactive”.
Take `CC(C)(O)[C@H]1[C@H]2OC(=O)[C@@H]1[C@]1(O)C[C@H]3O[C@]34C(=O)O[C@H]2[C@]14C`: the max dye-equivalent concentration result was “inactive”.
The same measure, in the same setting: in the case of `C[C@H]1CC[C@@]2(NC1)O[C@@H]1C[C@H]3[C@@H]4CC=C5C[C@@H](O)CC[C@]5(C)[C@@H]4CC[C@]3(C)[C@@H]1[C@@H]2C` it was “inactive”; in that of `C[N+]1(C)C2CC(OC(=O)C(CO)c3ccccc3)CC1[C@@H]1O[C@H]21` (stereo partly specified), “inactive”; in that of `CCOC(=O)c1c(N)n(Cc2ccccc2)c2nc3ccccc3nc12`, 1500 nM (active).
For the compound `Cc1ccc(S(=O)(=O)O[C@H]2CN3CCC2CC3)cc1`, the max dye-equivalent concentration result is “inactive”.
Still for that read-out and setting: next, `C[C@H](Br)C(=O)N[C@H](CO)C(=O)O`: “inactive”; `CCN1C[C@]2(C)CC[C@H](O)[C@@]34[C@@H]5CC6[C@@H](OC)C[C@@](O)([C@@H]5[C@@H]6O)[C@H](C[C@@H]23)[C@H]14`: “inactive”; `c1ccc2c(c1)[I+]c1ccccc1-2`: “inactive”.
Still for that read-out and setting: next, `O=C1C2CCN(CC2)C1(CO)CO`: “inactive”; `N[C@H](C(=O)O)c1cc(=O)[nH]o1`: “inactive”.
In the case of `CN1CCN(C(=O)O[C@@H]2c3nccnc3C(=O)N2c2ccc(Cl)cn2)CC1`, the max dye-equivalent concentration result is “inactive”.
As to `C=CCN1C(=O)C2(C(C(=O)OCC)=C(N)Oc3c2c(=O)oc2ccccc32)c2ccccc21` (stereo unspecified), the max dye-equivalent concentration entry was “inactive”.
Take `CCN1c2nc3c(C)cccn3c(=O)c2CC2(C(=O)N(C)C(=O)N(C)C2=O)C1C` (stereo unspecified): the max dye-equivalent concentration was 38 nM (active).
Turning to `CC[C@@](O)(C(=O)O)c1cc2n(c(=O)c1CO)Cc1cc3ccccc3nc1-2`, the max dye-equivalent concentration is 920 nM (active).
As for `COc1cc(C[C@H](C)N)c(OC)cc1I`, the max dye-equivalent concentration result is “inactive”.
